Source: PubChem BioAssay (Sanford-Burnham Center for Chemical Genomics)
VHR inh color – inhibitors of human VHR1 phosphatase (DUSP3). AID 1992. inhibition, % at 20 µM. recombinant VHR phosphatase, colorimetric substrate read-out. actives 0.7% (n = 50,000). P51452; in the data active = inhibition above about 60%
Target sequence (P51452 whole entry, looked up): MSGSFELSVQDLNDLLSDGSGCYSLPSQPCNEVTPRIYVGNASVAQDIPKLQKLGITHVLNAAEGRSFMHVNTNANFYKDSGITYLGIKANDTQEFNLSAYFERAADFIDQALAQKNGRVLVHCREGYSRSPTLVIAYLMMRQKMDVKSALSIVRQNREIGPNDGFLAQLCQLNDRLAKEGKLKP
* = called active by the depositor. The entries come from a sample that favours hits as a whole.

SMILES	VHR inh color
COc1cccc(/C=C2/C(=O)NC(=O)N(c3ccc(Br)cc3)C2=O)c1O	-16
CCc1c(C)nc(N)nc1N1CCOCC1	64
O=C1c2ccccc2/C(=N/N=C/C=C/c2ccco2)C1C(=O)C(c1ccccc1)c1ccccc1 (stereo not given)	88*
CCOC(=O)c1c(NC(=O)/C=C/c2ccccc2)sc2c1CC(C)(C)OC2	13
CCOC(=O)c1c(NC(=O)C(C)C)sc(C(N)=O)c1C	-11
Cc1ccc(/C=C(\C#N)c2nc(-c3cccc(Br)c3)cs2)o1	88*
CCC(C)N1C(=O)C(=O)N(C2CCCCC2)C1=O (stereo not given)	-7
COc1ccc(/C=C2\SC(=O)N(CCC(=O)Nc3ccccc3C)C2=O)cc1OC	17
CCOC(=O)C1=NNC2C(=O)N(c3cc(OC)ccc3OC)C(=O)C12 (stereo not given)	-3
COc1ccc(N(CC(=O)N(Cc2ccccc2)Cc2ccccc2)S(C)(=O)=O)cc1	-20
COc1ccc(NC(=O)/C=C2\NC(C)(C)Cc3ccccc32)cc1	16
Fc1ccc(NC(=S)NCCN2CCOCC2)cc1	91
COc1ccc(S(=O)(=O)/N=C2C=C/C(=N\S(=O)(=O)c3ccc(OC)cc3)C=C/2Cl)cc1	-16
COC(=O)c1ccc(NC(=O)C2(C)CC3c4ccccc4C2c2ccccc23)cc1 (stereo not given)	-4
O=C1/C(=C\c2ccc(-c3ccc([N+](=O)[O-])cc3)o2)SC(=S)N1c1ccc(O)cc1	59
N#C/C(=C/c1ccc(O)c([N+](=O)[O-])c1)C(=O)Nc1cccc(Br)c1	-10
CCOc1cccc(C=NN2CCN(Cc3ccc(C)cc3C)CC2)c1O	-29
CCN1C(=O)/C(=C\c2cc(Cl)ccc2OCc2ccccc2)SC1=S	105*
O=C1NN(c2ccccc2)C(=O)/C1=C/c1cccn1-c1ccc([N+](=O)[O-])cc1	-1
O=C(O)C1C(C(=O)Nc2ccccc2)C2C=CC1C21CC1 (stereo not given)	-18
CCOc1ccc(N2Cc3ccccc3C2)cc1	-7
CC(c1ccccc1)N1C(=O)/C(=C\c2ccc(Cl)cc2Cl)SC1=S (stereo not given)	4
COc1cc(C2CC(=O)Nc3c2ccc2ccccc32)cc(OC)c1OC(C)=O (stereo not given)	2
COc1ccc(Cl)cc1C(=O)Nc1ccc(Nc2ccccc2)cc1	-13
COc1ccc(S(=O)(=O)N/N=C/c2ccc3c(c2)OCO3)cc1	-5
SMILES	VHR inh color
CC(C)C1S/C(=N/N=C/c2ccc(O)cc2)NC1=O (stereo not given)	93*
O=C1NC(=S)NC(=O)C1=Cc1ccc(-c2ccc([N+](=O)[O-])cc2Br)o1	64*
C=CCn1c(SCC(=O)NCCCN2CCOCC2)nc2sc3c(c2c1=O)CCCC3	-13
NC1=NC(=O)/C(=C\c2ccc(-c3cccc(C(=O)O)c3)o2)S1	-15
CN(C)c1ccc(/C=N/S(=O)(=O)c2cccs2)cc1	-12
COc1cc(OC)c(OC)cc1CN1CCN(Cc2cccnc2)CC1	11
NC(=O)c1c(N)sc2c1CCCCCCCCCC2	100*
Cc1cccc(C(=O)Nc2c(C(=O)N3CCN(C)CC3)cnn2-c2ccccc2)c1	-6
Cn1c(O)c(C=NCc2ccc(Cl)c(Cl)c2)c(=O)n(C)c1=O	1
Cc1c(Cl)cccc1N=C1NC(=O)/C(=C/c2cccc(O)c2)S1	2
C=CCN1C(=O)/C(=C\c2cn(Cc3ccc([N+](=O)[O-])cc3)c3ccccc23)C(=O)NC1=S	83*
O=C1NC(=S)N(c2ccc(Cl)cc2)C(=O)/C1=C/c1ccc(-c2ccc(C(=O)O)cc2)o1	19
O=C(/C=C/c1ccc(-c2ccccc2[N+](=O)[O-])o1)Nc1ccc(O)c(-c2nc3ccccc3o2)c1	-10
COc1cccc(N2C(=O)CC(N3CCN(C/C=C/c4ccccc4)CC3)C2=O)c1 (stereo not given)	-8
COc1ccc(-c2cc(C(F)(F)F)n3nc(C(=O)N4CCOCC4)cc3n2)cc1	-29
Cc1[nH]c2ccccc2c1/C=C/c1nc2ccccc2c(=O)n1C	-3
Cc1ccc2c(Cl)c(C(=O)Nc3cc(Cl)ccc3C)sc2c1	1
O=C1C=C(NCc2ccc3c(c2)OCO3)CC(c2ccccc2)C1 (stereo not given)	101*
Cc1ccc(NC(=O)c2ccc(C#Cc3ccccc3)cc2)cc1C	10
COC(=O)c1c(N)sc2c1CCCC2	19
O=C(O)C(Cc1ccccc1)N1C(=O)/C(=C/c2ccc(Cl)cc2Cl)SC1=S (stereo not given)	83*
CCOc1cc(C2Nc3ccccc3NC3=C2C(=O)CC(c2ccc(OC)cc2)C3)cc(Br)c1O (stereo not given)	2
COC(=O)C1=CNC=C(C(=O)OC)C1c1cccc(C)c1	-1
COc1ccc(NC(=O)C(=O)N/N=C/c2ccc3c(c2)OCO3)cc1	1
CCN1C(=O)/C(=C/c2cccn2C)C(=O)NC1=S	66*
SMILES	VHR inh color
O=C(N/N=C/c1ccc(/C=N/NC(=O)c2ccc(Br)cc2)cc1)c1ccc(Br)cc1	-2
O=C(COc1ccc2ccccc2c1)N1CCN(Cc2ccc3c(c2)OCO3)CC1	6
O=C(COc1ccc(Br)cc1)N1CCN(c2ccccn2)CC1	-22
COC(=O)c1ccc(/C=C2/C=C(c3ccc(OC)cc3)OC2=O)cc1	-6
COC(=O)c1ccc(/C=C2\C(=O)NC(=S)N(c3ccc(Br)cc3C)C2=O)cc1	9
CCOc1ccc(N2Cc3ccc(C(=O)NN)cc3C2)cc1	91*
Cn1/c(=N/N=C/c2cccc(Cl)c2Cl)sc2ccccc21	1
CCOC(=O)C1=C(O)/C(=C/c2ccccc2)SC1=Nc1ccc([N+](=O)[O-])cc1	0
CN1C(=O)/C(=C2\SC(=S)N(C(Cc3ccccc3)C(=O)O)C2=O)c2ccccc21 (stereo not given)	-1
COC(=O)CN1C(=O)/C(=C\c2ccc(Cl)cc2)SC1=S	2
COc1cccc(/C=C2\SC(N)=NC2=O)c1OC	-2
COc1cc(/C=N/O)ccc1OCc1ccc(Cl)cc1	105*
COc1cccc(/C=C2/C(=O)NC(=O)N(c3ccc(C(C)C)cc3)C2=O)c1O	89*
COc1cc([N+](=O)[O-])ccc1NC(=S)NC(=O)c1ccco1	-17
CCOC(=O)c1c(-c2ccc(-c3ccccc3)cc2)csc1N	5
CN1C(=O)/C(=C\c2cc(Cl)ccc2OCc2ccc(F)cc2)SC1=S	-14
Cc1c(C(=O)Nc2ccc(I)cc2Cl)oc2ccc(Cl)cc12	1
Cn1cccc1/C=C1/C(=O)NC(=S)N(c2ccc(Cl)cc2)C1=O	70*
Cc1ccc(NC(=O)CC2CCCCC2)cc1	6
CCOc1ccc(C2Nc3ccccc3NC3=C2C(=O)CC(c2ccc(OC)cc2)C3)cc1 (stereo not given)	-5
CCOc1cc(C2C(C(=O)OCC3CCCO3)=C(C)NC3=C2C(=O)CCC3)cc([N+](=O)[O-])c1O (stereo not given)	-12
CC1=C(C#N)c2nc(N)c(C#N)c(C)c2/C1=C/c1ccc(-c2ccc(C(=O)O)c(Cl)c2)o1	92*
COc1cccc(OCCOc2ccc(/C=N/n3cnnc3)cc2)c1	110*
Clc1ccc(C2NN=C(Cc3ccccc3)S2)c(Cl)c1 (stereo not given)	-33
O=[N+]([O-])c1ccccc1OCCOc1ncnc2ccccc12	-16
O=C(Nc1c(Cl)cccc1Cl)C1C2CC/C=C\CC/C=C/CCC21 (stereo not given)	112*
O=[N+]([O-])c1ccc(-c2ccc(C(=S)N3CCCCC3)o2)cc1	-23
CCOC(=O)C1=NNC(C(=O)c2ccc(OC)cc2)C1c1ccccc1Cl (stereo not given)	105*
